For test [1], the system named is Zika virus NS2B-NS3 protease. As to the kind of experiment: Primary screen GU AMC qHTS for Zika virus inhibitors (AID 1347154). Note: nearly all actives have a fitted effect of over 70% in size. Note: potency is the fitted concentration of half-maximal effect. The gist of the method:
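Unlinked Zika NS2B hydrophilic domain/NS3 protease domain noncovalent complex (25 nM final) in 10 mM Tris-HCl pH 8.0, 0.01% Tween 20, with AMC peptide substrate. Fluorescence (ex 340, em 450 nm) change over 15 min, room temperature; percent inhibition fitted to 4-parameter Hill equation.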

The target in test [2] is Lysine-specific demethylase 5B (Homo sapiens) (UniProt Q9UGL1). As to the kind of experiment: Optimization screen for KDM5B Histone Demethylases FDH coupled qHTS against the LOPAC library (AID 1347166). The essentials: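 KDM5BDeltaAP (200nM final) preincubated 10 min with compound, then 12.5uM H3K4Me3, 25uM a-ketoglutarate, ascorbate, Fe(II), NAD+ and FDH added; 50mM HEPES pH 7.5, 0.01% Tween-20. NADH fluorescence (340/450 nm) change over 30 min, room temperature.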

The nature of test [3]: Confirmatory screen NINDS Rhodamine qHTS for Zika virus inhibitors (AID 1347161). Note: potency is the fitted concentration of half-maximal effect; nearly all actives have a fitted effect of over 60% in size. The gist of the method: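 Enzyme (25 nM, linked NS2B-NS3) was preincubated 15 min with compound in 10 mM Tris-HCl pH 8.0, 0.01% Tween 20. Rhodamine110 substrate (1.5 microM) was then added and fluorescence read at start and after 15 min.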
A short description of test [4]: Vero cells viability qHTS for Zika virus inhibitors (AID 1347167). The essentials:
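Counter-screen for cytotoxicity of hits from NS2B-NS3 protease qHTS. Overnight-attached cells (2.5 x 10^5 cells/mL, DMEM/4% FBS) were dosed in titration, incubated 24 to 48 hours, then assayed by CellTiter Glo.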

Test [5] can be described thus: Confirmatory screen GU Rhodamine qHTS for Zika virus inhibitors qHTS (AID 1347157). Note: potency is the fitted concentration of half-maximal effect; nearly all actives have a fitted effect of over 70% in size. The essentials:
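Unlinked NS2B/NS3, 25 nM; Rhod110 peptide, 1.5 microM; compounds, up to 114 microM. Reaction run 15 min at RT in 10 mM Tris-HCl pH 8.0, 0.01% Tween 20; kinetic fluorescence change fitted with a 4-parameter Hill model.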

Test [6] can be described thus: ZIKV-mCherry secondary qHTS for Zika virus inhibitors (AID 1347158). Note: potency is the fitted concentration of half-maximal effect. Conditions: Vero cells, ZIKV-mCherry infection imaging, 48-72 h. From the text:
Assay Submitters (PI): Avindra Nath, Ph.D., National Institute of Neurological Disorders and Stroke (NINDS), Bethesda, MD Radhakrishnan Padmanabhan, Ph.D., Georgetown University (GU), Washington D.C. Zika Virus causes congenital defects, including microcephaly and is associated with Guillain-Barre syndrome, eningoencephalitis and myelitis in infected adult. […] Using a target-based approach, we hope to establish a screening paradigm to uncover novel, cell-active NS2B-NS3 protease (Zika Virus) specific inhibitors from NCATS' collection of small molecules using qHTS. […] Four assay panel was created to identify potential Zika Virus inhibitors. […]
384 well ZIKV-mCherry Assay: We have developed a new orthogonal imaging assay in 384-well plate format, which uses recombinant virus ZIKV-mCherry in Vero cells. […] The TIFFs were quantitated using the canned Multi Target Analysis protocol (GE Investigator Workstation software v3.7.2). […] A recombinant Zika viral infection was monitored in the Cy5 channel (cells) using a 2 microm collar dilation from the nuclear bitmap. mCherry objects with an average nuclear RFU intensity above 450 (3 stdev above mean negative control wells) were considered "mcherry positive" and data was analyzed by percent infection rate.

For test [7], the system named is Zika virus NS2B-NS3 protease (linked). As to the kind of experiment: 384 well plate NINDS AMC confirmatory qHTS for Zika virus inhibitors (AID 1347163). Note: potency is the fitted concentration of half-maximal effect; nearly all actives have a fitted effect of over 50% in size. The settings on record: Recombinant NS2B-NS3 protease, Ac-VKTGKR-AMC fluorescence. The gist of the method: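 Linked protease 5/30/60 nM final; cpds up to 1 mM final, ~15 min preinc. Substrate Ac-VKTGKR-AMC 30 microM final. RT, dark, 25 min; FI ex 355/em 460; normalized to no-enzyme/no-inhibitor ctrls.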

Test [8] deals with Zika virus NS2B-NS3 protease (linked construct). The test is described as follows: 384 well plate NINDS Rhodamine confirmatory qHTS for Zika virus inhibitors (AID 1347164).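 Note: fluorescence from protease cleavage of Ac-LKRR-rhodamine 110 substrate; potency is the fitted concentration of half-maximal effect; nearly all actives have a fitted effect of over 65% in size.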 The essentials:
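Fluorescence read at ex 485 nm/em 538 nm, 25 min after adding 10 microM Ac-LKRR-Rd substrate at room temperature in the dark; signal normalized to no-enzyme and no-inhibitor controls. Enzyme final 5, 30 or 60 nM; compounds, ~15 min preincubation.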

Test [9] shares this test system. The test is described as follows: Primary screen NINDS Rhodamine qHTS for Zika virus inhibitors (AID 1347160). Note: nearly all actives have a fitted effect of over 55% in size. Note: potency is the fitted concentration of half-maximal effect. The essentials: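 Kinetic fluorescence (Ex 480 nm, Em 540 nm) over 15 min with 1.5 microM Rhodamine110 peptide and 25 nM linked protease.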
Test [10] has as its system Zika virus NS2B-NS3 protease (unlinked complex). The test is described as follows: Primary screen GU Rhodamine qHTS for Zika virus inhibitors: Unlinked NS2B-NS3 protease assay (AID 1347159). Note: nearly all actives have a fitted effect of over 60% in size. Note: potency is the fitted concentration of half-maximal effect. The essentials:
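A qHTS format was used, with compound concentrations ranging up to 114 microM. Each compound was preincubated with 25 nM NS2B-NS3 protease, and the substrate was then added at 1.5 microM. Curves were fitted with a 4-parameter Hill model.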

Records with an inconclusive call do not appear. Entries that show only a call come without a potency. Activity calls are given as the source filed them. Calls come from the whole dose curve; as a rule, active = well fitted curve in the direction sought with a large enough effect; inconclusive = small, poorly fitted or top-dose-only effect, or another doubt; inactive = no such curve, though single readings can be large; an effect the other way counts as inactive or inconclusive.

Lysine-specific demethylase 5B (Homo sapiens), sequence (Q9UGL1 whole entry, looked up): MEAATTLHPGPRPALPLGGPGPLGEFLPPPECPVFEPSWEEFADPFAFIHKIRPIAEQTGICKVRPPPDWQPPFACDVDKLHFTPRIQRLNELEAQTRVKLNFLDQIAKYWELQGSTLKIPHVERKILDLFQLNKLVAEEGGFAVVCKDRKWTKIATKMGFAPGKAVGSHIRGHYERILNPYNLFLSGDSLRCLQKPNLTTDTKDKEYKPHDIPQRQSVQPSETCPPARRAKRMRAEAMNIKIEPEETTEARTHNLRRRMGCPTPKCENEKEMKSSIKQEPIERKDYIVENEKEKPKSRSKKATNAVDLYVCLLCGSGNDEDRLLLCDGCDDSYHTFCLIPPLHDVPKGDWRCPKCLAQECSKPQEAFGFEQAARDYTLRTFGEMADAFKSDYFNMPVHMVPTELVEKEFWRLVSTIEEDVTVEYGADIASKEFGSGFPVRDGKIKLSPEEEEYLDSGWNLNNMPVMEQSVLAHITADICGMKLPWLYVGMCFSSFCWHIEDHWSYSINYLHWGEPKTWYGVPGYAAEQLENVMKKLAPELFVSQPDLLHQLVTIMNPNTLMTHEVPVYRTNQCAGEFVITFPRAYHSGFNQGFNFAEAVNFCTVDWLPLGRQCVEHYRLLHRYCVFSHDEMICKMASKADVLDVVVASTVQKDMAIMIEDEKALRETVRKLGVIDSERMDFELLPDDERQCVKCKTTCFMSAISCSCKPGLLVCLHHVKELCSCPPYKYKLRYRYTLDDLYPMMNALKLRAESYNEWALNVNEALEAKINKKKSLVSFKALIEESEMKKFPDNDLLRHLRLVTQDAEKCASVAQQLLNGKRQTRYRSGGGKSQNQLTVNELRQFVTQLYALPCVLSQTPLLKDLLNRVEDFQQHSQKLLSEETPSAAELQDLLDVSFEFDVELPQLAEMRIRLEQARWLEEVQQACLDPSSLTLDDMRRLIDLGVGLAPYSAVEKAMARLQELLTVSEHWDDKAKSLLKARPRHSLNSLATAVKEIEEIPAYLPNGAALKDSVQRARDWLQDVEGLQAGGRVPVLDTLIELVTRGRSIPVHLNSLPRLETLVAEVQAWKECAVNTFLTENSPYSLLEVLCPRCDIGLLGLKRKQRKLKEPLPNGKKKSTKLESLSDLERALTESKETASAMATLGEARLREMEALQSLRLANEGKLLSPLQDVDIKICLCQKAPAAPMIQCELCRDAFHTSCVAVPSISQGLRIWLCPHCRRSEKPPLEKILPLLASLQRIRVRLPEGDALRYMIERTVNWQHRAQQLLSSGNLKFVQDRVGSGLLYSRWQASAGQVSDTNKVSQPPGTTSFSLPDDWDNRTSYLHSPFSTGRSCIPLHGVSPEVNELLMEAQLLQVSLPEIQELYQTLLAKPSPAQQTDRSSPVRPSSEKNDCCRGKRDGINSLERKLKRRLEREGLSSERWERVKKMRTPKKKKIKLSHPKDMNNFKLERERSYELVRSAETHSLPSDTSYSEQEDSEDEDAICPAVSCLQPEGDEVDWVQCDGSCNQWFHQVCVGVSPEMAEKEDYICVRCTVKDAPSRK

`CCCN(CCC)CCc1ccc(O)c(O)c1`: in [1], the Potency result was “inactive”.

On to `C[CH2][Hg][S]c1ccccc1C(=O)O`, for which the Potency entry in test [1] is “inactive”.

Regarding `CC(C)(C)c1cc(C=C(C#N)C#N)cc(C(C)(C)C)c1O`, the Potency entry in [1] and in test [2] was “inactive” in each case.

On to `NC(N)=NOCC[C@H](N)C(=O)O`, for which the Potency result in [1] and in test [2] was “inactive” throughout.

`CN1CCC(c2c[nH]c3ccc(O)cc23)CC1`: the Potency result in test [1] and in test [2] was “inactive” in each case.

For the molecule `C[N+]1(C)CCOC(O)(c2ccc(-c3ccc(C4(O)C[N+](C)(C)CCO4)cc3)cc2)C1` (configuration not stated), the Potency result in test [1] and in test [2] was “inactive” in each case.

`CCCN(CCC)CCc1c[nH]c2ccc(C(N)=O)cc12`: the Potency result in test [1] is “inactive”.

In the case of `CN1CC[C@@]2(C)c3cc(OC(=O)Nc4ccccc4)ccc3N(C)[C@@H]12`, the Potency result in [1] is “inactive”.

Consider `COC(=O)N1CCN(C(=O)Cc2ccc(Cl)c(Cl)c2)C(CN2CCCC2)C1` (configuration not stated), for which the Potency result in test [1] and in test [2] was “inactive” in each case.

For the molecule `c1ccc2c(c1)[I+]c1ccccc1-2`, the Potency result in [1] and in test [2] was “inactive” each time.

On to `Cc1[nH]c2ccc(O)cc2c1CCN`, for which the Potency entry in [1] was “inactive”.

In the case of `CC(N)Cc1c[nH]c2ccc(O)cc12` (configuration not stated), the Potency result in [1] and in test [2] was “inactive” throughout.

On to `Oc1ccc2c3c1O[C@H]1c4[nH]c5ccccc5c4C[C@@]4(O)C(C2)N(CC2CC2)CCC314` (some centres not stated), for which the Potency entry in test [1] and in test [2] was “inactive” throughout.

As to `C[N+]1(C)CCN(c2ccccc2)CC1`, the Potency result in test [1] and in [2] was “inactive” in each case.

Take `O=[N+]([O-])c1ccc2nc(N3CCNCC3)ccc2c1`: the Potency result in test [1] and in test [2] was “inactive” throughout.

For the molecule `CCNC(=O)[C@H]1O[C@@H](n2cnc3c(N)ncnc32)[C@H](O)[C@@H]1O`, the Potency result in [1] and in [2] was “inactive” in each case.

As for `N#CC(C#N)=Cc1cc(O)c(O)c(O)c1`, the Potency result in [1] is “inactive”.

Turning to `O=c1ccc2[nH]cc(C3=CCNCC3)c2[nH]1`, the Potency is 26.7 µM (active) in test [1] and 44.1 µM (active) in test [3]. Also, in [4], the molecule was classed as inactive.

As to `NCCc1c[nH]c2ccc(C(N)=O)cc12`, the Potency entry in test [1] was “inactive”.

On to `CCCSP(=O)(OCC)SCCC`, for which the Potency result in test [1] is “inactive”.

For the molecule `CC(=O)c1c(O)c(C)c(O)c(Cc2c(O)c3c(c(C(=O)/C=C/c4ccccc4)c2O)OC(C)(C)C=C3)c1O`, the Potency entry in [1] was “inactive”. Further, the Potency in test [5] is 5.62 µM (active); in [6] it was 3.55 µM (active); in test [3], 17.8 µM (active); in test [7], 63.1 µM (active); in test [8], 31.6 µM (active).

As for `CO[C@H]1CC=C2CCN3CCC4=C(CC(=O)OC4)[C@]23C1`, the Potency entry in [1] and in test [2] was “inactive” each time.

On to `O=c1c2ccccc2[se]n1-c1ccccc1`, for which the Potency entry in test [1] is “inactive”.

In the case of `c1ccc2c(N3CCNCC3)cccc2c1`, the Potency entry in test [1] was “inactive”.

Take `COc1ccc2[nH]cc(CCN)c2c1`: the Potency result in test [1], in test [9] and in test [2] was “inactive” in each case.

Consider `CCCN(CCC)[C@@H]1CCc2cccc(O)c2C1`, for which the Potency result in test [1] and in [2] was “inactive” throughout.

On to `C=C(C)[C@H]1O[C@H]2CC[C@@]3(C)[C@@](O)(CC[C@H]4[C@@H]5OC(C)(C)[C@H]6C[C@@H]7C(=C)Cc8c(Cl)cc9[nH]c(c5c9c8[C@@]76O)[C@@]43C)[C@]23O[C@@H]3[C@H]1O`, for which the Potency result in test [1], in [10] and in test [9] was “inactive” in each case.

Turning to `Cc1cc(C)cc(C(=O)OC2C[C@H]3CC[C@@H](C2)N3C)c1` (some centres not stated), in test [1], the Potency entry was “inactive”.

For the molecule `CN(C(=O)Cc1ccc(Cl)c(Cl)c1)C(CN1CCCC1)c1cccc(OCC(=O)O)c1` (configuration not stated), the Potency entry in test [1] and in [2] was “inactive” throughout.

As to `Nc1ccc(CCN2CCN(c3cccc(C(F)(F)F)c3)CC2)cc1`, the Potency entry in [1] and in [2] was “inactive” in each case.

Regarding `CC(Cc1ccc(OCC(=O)O)cc1)NCC(O)c1cccc(Cl)c1` (configuration not stated), the Potency result in [1] and in test [2] was “inactive” throughout.

Turning to `CP(=O)(O)C1=CCNCC1`, the Potency entry in test [1] and in [2] was “inactive” each time.

With `CN1c2ccccc2C(NCCCCCCC(=O)O)c2ccc(Cl)cc2S1(=O)=O` (configuration not stated), in [1], the Potency entry was “inactive”.

As for `Cc1cccc(C(C)c2cnc[nH]2)c1C` (configuration not stated), the Potency result in test [1] is “inactive”.

In the case of `CCCN(CCC)C1CCc2cccc(O)c2C1` (configuration not stated), the Potency result in test [1] and in test [2] was “inactive” throughout.

As for `C/C=C(\C)C(=O)OC1CC2C(C)(C)OC(=O)CC(OC(C)=O)C2(C)C2CC(OC(=O)C(C)C)C3(C)C(c4ccoc4)CC4OC43C12C` (configuration not stated), the Potency result in [10] and in [9] was “inactive” throughout.

With `CC[C@H]1CN2CC[C@H]1C[C@H]2[C@H](O)c1ccnc2ccc(OC)cc12`, the Potency entry in test [10] was “inactive”.

Turning to `CCCN(CCC)C1Cc2cc(OC)c(OC)cc2C1`, the Potency result in test [1] and in test [2] was “inactive” throughout.

Take `N[C@@H](Cn1oc(=O)[nH]c1=O)C(=O)O`: the Potency entry in test [1] and in [2] was “inactive” in each case.

On to `CCC(C)(OC(C)=O)C(=O)O[C@H]1[C@H](OC(C)=O)C[C@@H]2[C@@](C)([C@@H]3C[C@H]4C=CO[C@H]4O3)[C@H](C)C[C@H](OC(C)=O)[C@@]2(COC(C)=O)[C@@]12CO2` (some centres not stated), for which the Potency result in [10] and in [9] was “inactive” each time.

Turning to `C[C@@]1(C(=O)O)CC[C@]2(C)CC[C@]3(C)C4=CC(=O)c5cc(O)c(O)cc5[C@]4(C)CC[C@@]3(C)[C@@H]2C1`, the Potency in [5] is 2.42 µM (active); in test [10], 3.98 µM (active); in test [9], 7.94 µM (active); in [3] it was 1.36 µM (active); in test [7] it was 56.2 µM (active); in test [8], 1.12 µM (active). Further, in test [4], the result was inactive.

Regarding `CC1=C2C[C@H]3[C@@H](CC=C4C[C@@H](O)CC[C@@]43C)[C@@H]2CC[C@]12O[C@@H]1C[C@H](C)CN[C@H]1[C@H]2C`, the Potency result in test [10] and in [9] was “inactive” in each case.
